Screening data deposited in PubChem by several laboratories.
PP5 primary: inhibitors of human protein phosphatase 5 (PP5). P53041. purified PP5c, OMFP substrate fluorescence. inhibition, % at 6.7 µM. actives 0.18% (n = 320,000);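 active = inhibition above the campaign's mean inhibition across all tested compounds plus 3 SD, cut at about 9.5% in these data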;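 note: 0% = DMSO only and 100% = 100 µM cantharidin control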
SKKanGAS inh: SKKanGAS growth inhibition; actives 1.3% (n = 300,000); inhibition, % at 7.5 µM; S. pyogenes SKKanGAS, kanamycin growth, BacTiter-Glo, 6 h; AID 1662;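 active = mean replicate score, as percent of positive control median, at least 50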;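 note: strain carries kanamycin resistance gene driven by streptokinase promoter and grows in 40 µg/ml kanamycin; loss of luminescence reflects streptokinase promoter inhibition or plain growth inhibition; 0% = median of DMSO wells and 100% = positive control at its reference dose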
IDE act: boosts human insulin-degrading enzyme activity in HEK cells. P14735. FAbeta-B cleavage, fluorescence polarization; 0% vehicle, 100% cell-free pure enzyme wells. activation, % at 5.96 µM. actives 0.073% (n = 340,000). AID 493087;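 active = activation above the mean of all tested compounds plus 3 SD, set per screening campaign, cut at about 17% in these data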
PP1 counter: blocks human PP1-alpha phosphatase, a PP5 counter-screen | P62136 | inhibition, % at 6.7 µM | purified PP1alpha, OMFP fluorescence | actives 0.9% (n = 320,000);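 active = inhibition above the mean inhibition of all tested compounds plus 3 SD, computed separately for each screening campaign, cut at about 15% in these data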
Target sequence (P62136 whole entry, looked up): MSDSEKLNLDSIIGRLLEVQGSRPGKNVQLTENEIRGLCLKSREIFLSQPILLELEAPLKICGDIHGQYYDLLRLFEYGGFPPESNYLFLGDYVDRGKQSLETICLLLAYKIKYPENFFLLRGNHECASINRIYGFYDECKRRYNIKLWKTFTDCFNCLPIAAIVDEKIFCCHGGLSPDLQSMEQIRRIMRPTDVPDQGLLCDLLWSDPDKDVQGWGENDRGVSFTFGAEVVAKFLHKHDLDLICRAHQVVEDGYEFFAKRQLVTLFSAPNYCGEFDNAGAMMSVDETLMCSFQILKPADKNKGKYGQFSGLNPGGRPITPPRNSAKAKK
IDE inh: inhibitors of human insulin-degrading enzyme in cells; P14735; HEK cells, FAbetaB cleavage, fluorescence polarization; inhibition, % at 5.59 µM; actives 0.41% (n = 320,000);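 active = percent inhibition above the average of all tested compounds plus 3 SD, set per screening campaign, cut at about 16% in these data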;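 note: IDE supplied by intact live HEK cells; FP after avidin binding of uncleaved biotin substrate so inhibition keeps polarization high; 0% = DMSO wells and 100% = 60 µM reference IDE inhibitor Ii1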
Granule exo inh: blocks lytic granule exocytosis; TALL-104 LAMP-1 surface exposure, flow cytometry; cells stimulated with thapsigargin and PMA; inhibition, % at 10 µM; actives 0.66% (n = 360,000);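 active = inhibition above about 55%, limit read from the data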
PP1 confirm: confirmation of human PP1 phosphatase inhibitors | shares compounds with PP1 counter | purified PP1alpha, OMFP substrate fluorescence | inhibition, % at 6.7 µM | actives 52% (n = 1,900) | AID 2358;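 active = mean PP1 inhibition above a set limit taken from the earlier primary screen, cut at about 15% in these data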
PP5 counter: counter-screen for PP1 inhibitors: human PP5 phosphatase inhibition; shares compounds with PP1 counter; purified PP5c, OMFP fluorescence; inhibition, % at 6.7 µM; actives 4% (n = 1,900); AID 2360;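 active = mean PP5 inhibition over triplicate wells above about 9.5% taken from the earlier PP1 screen, limit read from the data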
An asterisk follows results filed as active; u = inconclusive; x = not tested or not shown. Rows were chosen to be rich in hits. Some 2.8% of all compounds tested hit in one or more screens of this group.

SMILES | PP5 primary | SKKanGAS inh | IDE act | PP1 counter | IDE inh | Granule exo inh | PP1 confirm | PP5 counter
N#Cc1c(-c2ccco2)cc(-c2cccnc2)nc1N | 1.6 | -2.9 | 3.3 | 28.3* | 3.8 | 0.6 | 5.9 | 1.4
COc1ccc(-n2cccc2/C=C2\C(=N)N3N=C(c4ccco4)SC3=NC2=O)cc1 | 4.3 | 24.5 | -0.8 | 38.2* | 5.2 | -1.4 | 30.3* | -1.3
COC(=O)C[C@H]1CC[C@@H](NC(=O)Nc2c(C)noc2C)[C@@H](CO)O1 | x | x | x | x | x | 7.2 | x | x
Cc1ccc(Cn2nnc3c(=O)[nH]c(C4CCN(S(=O)(=O)c5cc(C)ccc5C)CC4)nc32)cc1 | 3.7 | u | 0.6 | 27.8* | 4.3 | -1.7 | 24.1* | 3.6
S=C(NCCC1=CCCCC1)NCc1ccco1 | 3.5 | -17.2 | 1.6 | -0.3 | 3.6 | 1.0 | x | x
Cc1cc(C)cc(NC(=S)NCC2CCN(C(C)c3ccccc3)C2)c1 (stereo not given) | 4.6 | 6.9 | 1.3 | -2.2 | 3.3 | 1.0 | x | x
Cc1ccc(S(=O)(=O)NC(C)(C)CN2CCC(Cc3ccccc3)CC2)cc1 | 3.4 | -4.1 | -0.7 | 0.0 | -1.1 | 23.1 | x | x
O=C(O)c1ccccc1N/N=C/c1cc(Br)cc(Br)c1O | 1.0 | 58.1* | 8.3 | 22.8* | 1.1 | -2.1 | 10.6 | -0.7
CCN(CC)c1ccc(/C=N/NC(=O)Cc2nnc(NC(=O)Nc3ccccc3)s2)cc1 | 0.9 | -0.8 | 0.9 | 20.5* | 7.7 | 1.7 | 25.4* | -2.8
CCOc1ccc(C(Nc2cccnc2)c2cc(Cl)c3cccnc3c2O)cc1 (stereo not given) | 1.3 | x | -3.1 | 19.4* | 1.9 | 0.0 | 21.4* | -2.3
COc1cnc(-c2ccccn2)nc1Sc1ccccc1Cl | 6.2 | -4.5 | 3.8 | 46.6* | 0.5 | -1.0 | 51.4* | 6.3
CCSc1nnc(NC(=O)C2Cc3ccccc3CN2S(=O)(=O)CC)s1 (stereo not given) | 1.0 | 15.7 | 1.1 | 5.0 | -3.6 | -1.4 | x | x
C/C(=N\NC(=O)c1ccncc1)c1cc2ccccc2oc1=O | 2.7 | -12.5 | 4.0 | -0.5 | -1.3 | -2.9 | x | x
O=C(/C=C/c1ccc(OC(F)F)cc1)Nc1cccc(S(=O)(=O)N2CCOCC2)c1 | 2.1 | 3.6 | -4.8 | -0.1 | 3.3 | 5.4 | x | x
CCc1noc(C)c1C(=O)N1CCC(CCC(=O)Nc2cccc(C)c2)CC1 | 2.8 | -10.7 | 3.6 | -8.7 | -0.7 | -2.5 | x | x
CCOc1ccc(S(=O)(=O)NCc2ccc(OC)cc2)c2cccnc12 | -1.4 | 0.9 | 1.2 | 67.9* | 1.2 | 7.9 | -1.3 | 2.0
CN(C)CC(=O)Nc1ccc2c(c1)[C@H]1C[C@H](CC(=O)NCc3ccc4c(c3)OCO4)O[C@H](CO)[C@H]1O2 | x | x | x | x | x | 0.3 | x | x
C[C@H]1CN([C@@H](C)CO)S(=O)(=O)c2ccc(Br)cc2O[C@@H]1CN(C)C(=O)C1CCOCC1 | x | x | x | x | x | -1.4 | x | x
CCN(CC)C(=O)/C(=C/c1cn(S(=O)(=O)N(C)C)c2ccccc12)NC(=O)c1ccc(OC)cc1 | -0.2 | 21.5 | -3.5 | 27.1* | 3.9 | -6.0 | 22.5* | -2.0
Cc1[nH][nH]c(=O)c1C(c1c(C)[nH][nH]c1=O)c1cn(Cc2ccc(Cl)c(Cl)c2)c2ccccc12 | 1.6 | 68.7* | 0.1 | 18.1* | 5.8 | 2.8 | 17.3* | 24.2*
Cc1cccc(Nc2nc(-c3ccccn3)cs2)n1 | 9.3 | 10.9 | -3.5 | 63.7* | 3.0 | -0.1 | 52.7* | 2.5
Nc1[nH]c(C(=O)c2ccccc2)c(-c2ccccc2Br)c1C(=O)NCCc1ccc(Cl)cc1Cl | x | x | x | x | x | 8.6 | x | x
CC(CCc1ccco1)NC(=O)CCc1nnc2ccc(NCc3ccc(Cl)cc3)nn12 (stereo not given) | 3.0 | 1.3 | 2.0 | 22.4* | 3.8 | -1.6 | 16.6* | -4.1
